Compounds without any hit were thinned out: in the full panel of roughly 83,000, 20% have a hit.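 Note: values are percent growth. 100 is the growth of untreated cells, values between 100 and 0 indicate rising inhibition; between -100 and 0 indicates cell death.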 Calls of active or inactive are those of the source. Rule for the calls: active = growth percent below 10; inactive = the rest.
What was measured:
Test in all cases: NCI-60 one-dose screen, 48 h (100 = growth as untreated, 0 = no growth, -100 = all killed)
Conditions in all cases: 10 µM unless noted
[1] = tested on: RPMI-8226 leukemia
[2] = tested on: OVCAR-8 ovarian
[3] = tested on: OVCAR-5 ovarian
[4] = tested on: OVCAR-4 ovarian
[5] = tested on: SK-OV-3 ovarian
[6] = tested on: IGROV1 ovarian
[7] = tested on: OVCAR-3 ovarian
[8] = tested on: HS 578T breast
[9] = tested on: NCI/ADR-RES ovarian
[10] = tested on: T-47D breast

## O=C(Nc1ccc(Cl)cc1)c1cc2ccccc2cc1OP(=O)(O)O
[1]
  growth: -10.1% (active)
[2]
  growth: 27.9% (inactive)
[3]
  growth: 69.1% (inactive)
[4]
  growth: 25% (inactive)
[5]
  growth: 19% (inactive)
[6]
  growth: -1.26% (active)
[7]
  growth: 10.7% (inactive)
[8]
  growth: 32.9% (inactive)
[9]
  growth: 16.6% (inactive)
[10]
  growth: 25.4% (inactive)

## Cc1nc2ccccc2c(/C=C/c2ccccc2)c1C(=O)/C=C/c1ccc(Cl)cc1
[1]
  growth: -36.5% (active)
[2]
  growth: 20.9% (inactive)
[3]
  growth: 14.2% (inactive)
[4]
  growth: 26.5% (inactive)
[5]
  growth: 84.3% (inactive)
[6]
  growth: 14.9% (inactive)
[7]
  growth: -40.5% (active)
[8]
  growth: 27.9% (inactive)
[9]
  growth: 9.61% (active)
[10]
  growth: 13.4% (inactive)

## CC[C@]1(O)C[C@@H]2CN(CCc3c([nH]c4ccccc34)[C@@](C(=O)OC)(c3cc4c(cc3OC)N(C)[C@H]3[C@@](O)(C(=O)OC)[C@H](OC(C)=O)[C@]5(CC)C=CCN6CC[C@]43[C@@H]65)C2)C1
[1]
  growth: 11.3% (inactive)
[2]
  growth: 21.5% (inactive)
[3]
  growth: 17.4% (inactive)
[4]
  growth: 33.7% (inactive)
[5]
  growth: 43.5% (inactive)
[6]
  growth: 9.76% (active)
[7]
  growth: -4.09% (active)
[8]
  growth: 15.8% (inactive)
[9]
  growth: -19.8% (active)
[10]
  growth: 68.6% (inactive)

## CN(C)CCCNCc1ccc(-c2ccc(F)c(Cl)c2)o1
[1]
  growth: -26.3% (active)
[2]
  growth: 59.3% (inactive)
[3]
  growth: 65.3% (inactive)
[4]
  growth: 59.6% (inactive)
[5]
  growth: 73.1% (inactive)
[6]
  growth: 31.6% (inactive)
[7]
  growth: 34.3% (inactive)
[8]
  growth: 57.6% (inactive)
[9]
  growth: 53.8% (inactive)
[10]
  growth: 23.2% (inactive)

## COc1ccc(C2Nc3ncnc(N)c3N=C3c4ccccc4C(=O)C32)cc1 (stereo not given)
[1]
  growth: 80% (inactive)
[2]
  growth: 108% (inactive)
[3]
  growth: 98.1% (inactive)
[4]
  growth: 82.8% (inactive)
[5]
  growth: 84.7% (inactive)
[6]
  growth: 79.4% (inactive)
[7]
  growth: 83.9% (inactive)
[8]
  growth: 94.5% (inactive)
[9]
  growth: 105% (inactive)
[10]
  growth: 80.8% (inactive)

## COc1ccc(Cn2c(Br)c3c(c2Br)-c2nc(NC(=O)c4ccc(OC)cc4)sc2CC3)cc1
[1]
  growth: 71.8% (inactive)
[2]
  growth: 61.4% (inactive)
[3]
  growth: 79.4% (inactive)
[4]
  growth: 49.7% (inactive)
[5]
  growth: 72.9% (inactive)
[6]
  growth: 38.2% (inactive)
[7]
  growth: 88.6% (inactive)
[8]
  growth: 58.1% (inactive)
[9]
  growth: 74.7% (inactive)
[10]
  growth: 68.7% (inactive)

## Nc1nonc1-n1nncc1-c1cccnc1
[1]
  growth: 105% (inactive)
[2]
  growth: 111% (inactive)
[3]
  growth: 110% (inactive)
[4]
  growth: 98.8% (inactive)
[5]
  growth: 104% (inactive)
[6]
  growth: 103% (inactive)
[7]
  growth: 116% (inactive)
[8]
  growth: 101% (inactive)
[9]
  growth: 105% (inactive)
[10]
  growth: 93.9% (inactive)

## CCN(CCO)CCNc1ccc(C)c2sc3cc(Cl)ccc3c(=O)c12
[1]
  growth: 28.2% (inactive)
[2]
  growth: 38.6% (inactive)
[3]
  growth: 64.4% (inactive)
[4]
  growth: 70.8% (inactive)
[5]
  growth: 62.2% (inactive)
[6]
  growth: 56.6% (inactive)
[7]
  growth: 39.3% (inactive)
[8]
  growth: 41.9% (inactive)
[9]
  growth: 45.4% (inactive)
[10]
  growth: 53.9% (inactive)

## Nc1nc(Nc2cccc(F)c2)nc2ccccc12
[1]
  growth: 0.232% (active)
[2]
  growth: 55.9% (inactive)
[3]
  growth: 54.1% (inactive)
[4]
  growth: 40.4% (inactive)
[5]
  growth: 72.7% (inactive)
[6]
  growth: 28% (inactive)
[7]
  growth: 50.6% (inactive)
[8]
  growth: 63.9% (inactive)
[9]
  growth: 38.1% (inactive)
[10]
  growth: 41.5% (inactive)

## COc1ccc(N(C)c2nc(N)nc3sc4c(c23)CCCC4)cc1
[1]
  growth: 25.3% (inactive)
[2]
  growth: 14% (inactive)
[3]
  growth: 49.8% (inactive)
[4]
  growth: 36.2% (inactive)
[5]
  growth: 20.7% (inactive)
[6]
  growth: 17.2% (inactive)
[7]
  growth: 1.77% (active)
[8]
  growth: 26.9% (inactive)
[9]
  growth: 2.25% (active)
[10]
  growth: 70.3% (inactive)

## O=c1oc2ccc(-c3ccc(F)cc3F)cc2c(=O)n1-c1ccc(Cl)c(C(F)(F)F)c1
[1]
  growth: 3.09% (active)
[2]
  growth: 8.57% (active)
[3]
  growth: 74.8% (inactive)
[4]
  growth: 21.6% (inactive)
[5]
  growth: -9.2% (active)
[6]
  growth: 35.3% (inactive)
[7]
  growth: 7.34% (active)
[8]
  growth: 14.6% (inactive)
[9]
  growth: 6.43% (active)
[10]
  growth: -11% (active)

## O=NN(Cc1cccnc1)C(=O)NC1CCCCC1
[1]
  growth: 95.3% (inactive)
[2]
  growth: 104% (inactive)
[3]
  growth: 97.4% (inactive)
[4]
  growth: 104% (inactive)
[5]
  growth: 113% (inactive)
[6]
  growth: 113% (inactive)
[7]
  growth: 114% (inactive)
[8]
  growth: 118% (inactive)
[9]
  growth: 105% (inactive)
[10]
  growth: 98.1% (inactive)

## COc1ccc(-c2cc(=O)c3c(OC)c4ccoc4c(/C=C/C=O)c3o2)cc1
[1]
  growth: 0.179% (active)
[2]
  growth: 28.5% (inactive)
[3]
  growth: 77.1% (inactive)
[4]
  growth: 37.2% (inactive)
[5]
  growth: 84% (inactive)
[6]
  growth: 72.7% (inactive)
[7]
  growth: 18.3% (inactive)
[8]
  growth: 39.2% (inactive)
[9]
  growth: 33.5% (inactive)
[10]
  growth: 1.64% (active)

## COc1ccc(C2C3=C(COC3=O)N(CCO)c3cc4c(cc32)CCC4)cc1 (stereo not given)
[1]
  growth: 86.8% (inactive)
[2]
  growth: 58.4% (inactive)
[3]
  growth: 96.2% (inactive)
[4]
  growth: 75.9% (inactive)
[5]
  growth: 57.3% (inactive)
[6]
  growth: 51.8% (inactive)
[7]
  growth: 0.832% (active)
[8]
  growth: 69.7% (inactive)
[9]
  growth: 65.3% (inactive)
[10]
  growth: 31.5% (inactive)

## COc1c2ccoc2c(/C=C/C=O)c2oc(-c3ccccc3)cc(=O)c12
[1]
  growth: 28% (inactive)
[2]
  growth: 26.1% (inactive)
[3]
  growth: 106% (inactive)
[4]
  growth: 57.8% (inactive)
[5]
  growth: 96.3% (inactive)
[6]
  growth: 80.5% (inactive)
[7]
  growth: 57.7% (inactive)
[8]
  growth: 74.8% (inactive)
[9]
  growth: 32.4% (inactive)
[10]
  growth: 47% (inactive)

## O=C(CCN1C(=O)c2ccccc2C1=O)Nc1ccc(Cl)cc1
[1]
  growth: 8.45% (active)
[2]
  growth: 48.8% (inactive)
[3]
  growth: 104% (inactive)
[4]
  growth: 91.2% (inactive)
[5]
  growth: 97.9% (inactive)
[6]
  growth: 77.8% (inactive)
[7]
  growth: 78.3% (inactive)
[8]
  growth: 39.1% (inactive)
[9]
  growth: 74.1% (inactive)
[10]
  growth: 60.1% (inactive)

## O=C(Nc1ccc(N2CCNCC2)cc1)c1[nH]ncc1Nc1cc(C2CC2)ncn1
[1]
  growth: 55.4% (inactive)
[2]
  growth: 81.2% (inactive)
[3]
  growth: 99% (inactive)
[4]
  growth: 62.3% (inactive)
[5]
  growth: 10.3% (inactive)
[6]
  growth: 33.4% (inactive)
[7]
  growth: 43.7% (inactive)
[8]
  growth: 41.1% (inactive)
[9]
  growth: 102% (inactive)
[10]
  growth: 57.1% (inactive)

## COc1ccccc1N1C(=N)S/C(=C\c2ccc(OCc3ccccc3F)cc2)C1=O
[1]
  growth: 70.1% (inactive)
[2]
  growth: 55.3% (inactive)
[3]
  growth: 101% (inactive)
[4]
  growth: 87% (inactive)
[5]
  growth: 102% (inactive)
[6]
  growth: 73.5% (inactive)
[7]
  growth: 86.7% (inactive)
[8]
  growth: 86.7% (inactive)
[9]
  growth: 71.3% (inactive)
[10]
  growth: 66.8% (inactive)

## O=C(Nc1ccc(-c2nc3cc4ccccc4cc3[nH]2)cc1)c1cccc(Br)c1
[1]
  growth: 23% (inactive)
[2]
  growth: 7.87% (active)
[3]
  growth: 73.7% (inactive)
[4]
  growth: 63.7% (inactive)
[5]
  growth: 43.8% (inactive)
[6]
  growth: 33.2% (inactive)
[7]
  growth: 25.9% (inactive)
[8]
  growth: 83.5% (inactive)
[9]
  growth: 39.2% (inactive)
[10]
  growth: 54% (inactive)

## O=C(N/N=C/c1ccccc1Cl)C(=O)Nc1cccc(C(F)(F)F)c1
[1]
  growth: 93.9% (inactive)
[2]
  growth: 83% (inactive)
[3]
  growth: 97.4% (inactive)
[4]
  growth: 101% (inactive)
[5]
  growth: 102% (inactive)
[6]
  growth: 92.9% (inactive)
[7]
  growth: 115% (inactive)
[8]
  growth: 111% (inactive)
[9]
  growth: 98.4% (inactive)
[10]
  growth: 90.2% (inactive)

## COc1cc(C(C)n2cc(-c3ccccc3)nn2)ccc1OC1CCCC1 (stereo not given)
[1]
  growth: 36.1% (inactive)
[2]
  growth: 65.6% (inactive)
[3]
  growth: 93.1% (inactive)
[4]
  growth: 54.9% (inactive)
[5]
  growth: 75.8% (inactive)
[6]
  growth: 70.9% (inactive)
[7]
  growth: 61.5% (inactive)
[8]
  growth: 94% (inactive)
[9]
  growth: 45% (inactive)
[10]
  growth: 51.5% (inactive)

## COc1ccc(C2C3=C(COC3=O)N(CCO)c3cc4c(cc32)OCCO4)cc1 (stereo not given)
[1]
  growth: 99.9% (inactive)
[2]
  growth: 84.6% (inactive)
[3]
  growth: 99.8% (inactive)
[4]
  growth: 98.8% (inactive)
[5]
  growth: 86.5% (inactive)
[6]
  growth: 80.7% (inactive)
[7]
  growth: 50.4% (inactive)
[8]
  growth: 71.6% (inactive)
[9]
  growth: 95.5% (inactive)
[10]
  growth: 80.4% (inactive)

## O=C(Nc1ccc(F)cc1F)c1cc(I)ccc1O
[1]
  growth: -2.64% (active)
[2]
  growth: 11.8% (inactive)
[3]
  growth: 32.6% (inactive)
[4]
  growth: 20.1% (inactive)
[5]
  growth: -13.8% (active)
[6]
  growth: 22% (inactive)
[7]
  growth: 8.96% (active)
[8]
  growth: 10% (inactive)
[9]
  growth: 8.58% (active)
[10]
  growth: -9.33% (active)

## Cc1[nH]c2ccccc2c(=O)c1CC=C(Cl)Cl
[1]
  growth: -20.7% (active)
[2]
  growth: -84% (active)
[3]
  growth: 40.1% (inactive)
[4]
  growth: -18.6% (active)
[5]
  growth: 86.5% (inactive)
[6]
  growth: 29.4% (inactive)
[7]
  growth: 40.9% (inactive)
[8]
  growth: 84.2% (inactive)
[9]
  growth: 52.4% (inactive)
[10]
  growth: -26.4% (active)

## O=C1NC(=S)NC(=O)C1=Cc1cn(Cc2cn(Cc3cccc4ccccc34)nn2)c2ccccc12
[1]
  growth: 104% (inactive)
[2]
  growth: 102% (inactive)
[3]
  growth: 89.6% (inactive)
[4]
  growth: 92.2% (inactive)
[5]
  growth: 111% (inactive)
[6]
  growth: 82.6% (inactive)
[7]
  growth: 102% (inactive)
[8]
  growth: 81.9% (inactive)
[9]
  growth: 96.5% (inactive)
[10]
  growth: 105% (inactive)

Source: PubChem BioAssay (NCI)
